NOTCH agonist: activates NOTCH signaling in reporter cells; NOTCH signaling luciferase reporter cells, luminescence; activation, % at 2.5 µM; 0.4% of 15,000 active; in the data active means activation above about 2.2%
OPRK1 antag MB: OPRK1 (human) antagonism, Maybridge screen; OPRK1 cells, antagonist mode, fluorescence readout; inhibition, % at 9 µM; 0.4% of 16,000 active; AID 652031; in the data active means inhibition above about 50%
Target sequence (P41145 whole entry, looked up): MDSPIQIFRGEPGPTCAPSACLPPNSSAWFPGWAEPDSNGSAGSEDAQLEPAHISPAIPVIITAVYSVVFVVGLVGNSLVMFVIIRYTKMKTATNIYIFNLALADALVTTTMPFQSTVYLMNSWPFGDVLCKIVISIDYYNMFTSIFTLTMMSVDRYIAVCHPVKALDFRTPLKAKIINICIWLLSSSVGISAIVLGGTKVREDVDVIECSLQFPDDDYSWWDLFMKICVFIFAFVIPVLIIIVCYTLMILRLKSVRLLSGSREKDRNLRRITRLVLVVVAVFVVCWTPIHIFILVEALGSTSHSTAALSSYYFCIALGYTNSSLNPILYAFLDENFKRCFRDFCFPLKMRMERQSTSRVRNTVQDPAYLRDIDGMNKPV
PME-1 Maybridge: inhibitors of human PME-1 in Maybridge library | AID 2291 | inhibition, % at 9 µM | recombinant PME-1, FP-Rh probe fluorescence polarization | 0.5% of 16,000 active; in the data active means inhibition above about 30%
TLR4-MyD88 inh: inhibitors of human TLR4-MyD88 binding. O00206. Cell-based TLR4-MyD88 binding inhibition assay. inhibition, % at 10 µM. 0.06% of 16,000 active; in the data active means inhibition above about 45%
rat GALR2 agon: agonists of rat galanin receptor 2 (GALR2); O08726; cell-based GALR2 agonist screen; activation, % at 10 µM; 0.5% of 16,000 active; AID 833; in the data active means activation above about 15%
S1P1 ag: S1P1 (human) receptor agonism; S1P1 agonist cell-based reporter assay; activation, % at 4.5 µM; AID 1044; 1.5% of 16,000 active; in the data active means activation above about 80%
Hits are given with their value; i = inactive; nt = not tested or not shown. Compounds with a hit are over-represented: about 3.2% of the library has one in this group of screens.

SMILES | NOTCH agonist | OPRK1 antag MB | PME-1 Maybridge | TLR4-MyD88 inh | rat GALR2 agon | S1P1 ag
CSc1cccc(NC(=S)Nc2cccc(SC)c2)c1 | 2.5 | i | i | i | i | i
CC(=O)NCc1c(Cl)cccc1Cl | i | i | i | i | i | i
O=C(O)/C=C/C(=O)Nc1ccc(N2CCCCCC2)c(NC(=O)/C=C/C(=O)O)c1 | 2.4 | i | i | i | i | i
O/N=C/c1ccc(-c2cc(C(F)(F)F)cc(C(F)(F)F)c2)o1 | i | i | i | i | i | 92.0
O=[N+]([O-])c1ccc(N2CCN(c3ccc([N+](=O)[O-])cc3CO)CC2)c(CO)c1 | i | i | i | i | i | 82.3
CSc1cccc(NC(=O)CN2CCN(CC(=O)Nc3cccc(SC)c3)CC2)c1 | i | i | i | i | i | i
COc1ccc(CCNC(=O)C2CCCO2)cc1OC (centres undefined) | i | i | i | i | i | i
CCOC(=O)c1c(C)nsc1N/N=C(\C#N)C(=O)c1ccc(Cl)cc1 | nt | i | i | i | i | 113.0
CCn1nc(C)cc1-c1nnc(-c2ccccc2Cl)o1 | i | i | i | i | i | i
COc1ccc(CCN2C(=O)CCC(C(=O)O)C2c2cc(OC)c(OC)c(OC)c2)cc1OC (centres undefined) | i | i | i | i | i | 116.4
CN(C)CC#Cc1ccc(-c2ccn[nH]2)s1 | nt | i | i | i | i | i
COc1ccc(-c2cc(-c3ccc(OC)cc3)c3c(=O)n(C)c(=O)n(C)c3n2)cc1 | i | i | i | nt | i | 81.2
Cc1ccc(-n2c(N)n[nH]c2=S)cc1 | i | i | i | i | i | i
COc1ccc(-c2nc(-c3cccc([N+](=O)[O-])c3)cs2)cc1 | 3.3 | i | i | i | i | i
N#C/C(=N\Nc1ccc(F)cc1)C(=O)c1ccc(Cl)cc1 | i | i | i | i | i | 103.1
COc1ccc(C2=C(C(C)=O)C(C)=NC(=S)C2C#N)cc1 (centres undefined) | i | i | i | i | i | i
Cc1nnnn1-c1ccc(Cl)cc1 | i | i | i | i | i | i
O=C(NCc1ccccn1)c1cccnc1SCCS(=O)(=O)c1cccc(C(F)(F)F)c1 | i | i | i | i | i | 116.9
CCn1nc(C)cc1-c1nnc(SCc2ccc(C(F)(F)F)cc2)o1 | i | i | i | i | i | 96.9
O=C(CCN1CCC(c2ccc(Cl)s2)=N1)c1ccc(Cl)s1 | 3.4 | i | i | i | i | i
Cn1sc(=O)c2cc(S(=O)(=O)Nc3ccccc3N3CCCCC3)ccc21 | i | i | i | i | 16 | i
CC(C)S(=O)(=O)/C(C#N)=C/Nc1ccc(Cl)cc1 | i | i | i | i | i | i
CC(C)OC(=O)Cc1csc(-c2ccc(Cl)cc2)n1 | i | i | i | i | i | i
Cc1nnsc1C(=O)NCCNC(=O)c1snnc1C | i | i | i | i | i | i
Nc1ccccc1Sc1ccc(Cl)cc1[N+](=O)[O-] | i | i | i | i | i | i
SMILES | NOTCH agonist | OPRK1 antag MB | PME-1 Maybridge | TLR4-MyD88 inh | rat GALR2 agon | S1P1 ag
CN(C)c1cc(Nc2ccccc2)c2c(=O)n(C)c(=O)n(C)c2n1 | i | i | i | i | i | i
CCOC(=O)c1nnc2c3c(-c4ccccc4)c(-c4ccccc4)nnc3nn2c1C | i | i | i | i | i | 101
Cc1nnsc1-c1nnc(SCC(=O)Nc2ccc(F)cc2)n1C1CC1 | i | i | i | i | i | i
CN(CCC#N)c1ccc(C=NCCCN=Cc2ccc(N(C)CCC#N)cc2)cc1 | i | i | i | i | i | 101.3
NNC(=O)Cn1nnc(-c2ccccc2Oc2ccc(Cl)cc2Cl)n1 | i | i | i | i | i | i
Clc1ccc(-c2nc(CN3CCOCC3)cs2)cc1 | i | i | i | i | i | 102.2
COc1ccc(/C(C#N)=C/c2cnc(-c3ccccc3)[nH]2)cc1 | i | i | 49.8 | i | i | i
O=c1cc(C(F)(F)F)cc[nH]1 | i | i | i | i | i | i
COc1cc([N+](=O)[O-])c(OC)cc1SCc1n[nH]c(=S)n1-c1ccc(C)cc1 | i | 76.4 | i | i | i | i
CCCCc1ccc(N=CNO)c(C)c1 | i | i | i | i | i | i
S=C(NCc1ccco1)Nc1cccnc1 | i | i | i | i | i | 120
c1ccc2c3c(ccc2c1)CNCc1ccc2ccccc2c1-3 | i | i | i | i | i | i
CCOC(=O)C1CCN(Cc2cccc(NC(=O)c3ccco3)c2)CC1 | i | 55.6 | i | i | i | i
N#CC(C#N)=C1NC2=C(Cc3ccccc32)C(c2cccs2)=C1C#N | i | i | i | i | i | i

High-throughput results (PubChem BioAssay)
